Experimental data from PubChem BioAssay AID624330 (Southern Research Specialized Biocontainment Screening …, 2012).
Screen size: about 340,000 compounds; about 2,100 (0.62%) were called active.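 The calls were made as follows: active = first-screen hits whose inhibition reached a set limit at any dose in the follow-up dose series; inconclusive = inhibition above the set first-screen limit but never retested; inactive = the rest.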 A selection follows. Results with a measured potency or affinity are listed apart.

Target: Rac GTPase-activating protein 1 (Homo sapiens) (UniProt Q9H0H5)
Sequence (Q9H0H5 whole entry, looked up): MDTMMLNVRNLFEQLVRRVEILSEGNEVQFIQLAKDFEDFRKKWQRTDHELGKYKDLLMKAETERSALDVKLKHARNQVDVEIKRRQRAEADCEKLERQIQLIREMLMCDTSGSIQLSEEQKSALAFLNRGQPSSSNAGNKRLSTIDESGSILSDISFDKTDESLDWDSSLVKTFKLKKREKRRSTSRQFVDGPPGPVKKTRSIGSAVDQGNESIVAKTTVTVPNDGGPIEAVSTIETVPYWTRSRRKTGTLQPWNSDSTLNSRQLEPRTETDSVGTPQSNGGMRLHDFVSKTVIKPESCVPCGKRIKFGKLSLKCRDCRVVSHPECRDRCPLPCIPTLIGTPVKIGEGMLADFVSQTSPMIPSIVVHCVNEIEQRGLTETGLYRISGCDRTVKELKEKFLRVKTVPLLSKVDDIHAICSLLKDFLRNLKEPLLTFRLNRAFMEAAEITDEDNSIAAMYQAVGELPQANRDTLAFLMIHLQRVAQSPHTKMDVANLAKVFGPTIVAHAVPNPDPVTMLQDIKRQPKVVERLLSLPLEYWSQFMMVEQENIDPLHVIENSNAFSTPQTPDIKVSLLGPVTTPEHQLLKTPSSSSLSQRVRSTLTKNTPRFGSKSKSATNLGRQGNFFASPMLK
Assay: MgcRacGAP GTPase-activating activity inhibitors, confirmation, biochemical, ADP Hunter fluorescence, primary and confirmatory (AID 624330);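 also: fluorescence reports GDP produced by GAP-driven GTP hydrolysis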
Settings: MgcRacGAP-stimulated Rac1 GTP hydrolysis, at 30 µM, active compounds read high, GST-tagged Rac1 F28L mutant substrate

inhibition, inactive:
C#CCOCCOCCOCCNc1nc(N2CCN(C(=O)[C@H](Cc3ccc(O)cc3)n3cc([C@@H](N)C(C)CC)nn3)CC2)nc(N2CCN(C(=O)[C@H](Cc3cc4ccccc4[nH]3)n3cc([C@@H](N)C(C)CC)nn3)CC2)n1 (some centres not stated) 7.82%
O=C(Nc1ccccc1)c1ccc2nc(-c3ccco3)c(-c3ccco3)nc2c1 14.3%
O=C(c1ccccc1)c1ccc2nc(-c3ccco3)c(-c3ccco3)nc2c1 25.8%
CCc1cccc(C)c1NC(=O)c1cccc(N(C)C)c1 23.8%
Cc1cc(=O)[nH]c2cc(O)ccc12 5.17%
CCCCCCCCC1=NCCc2c1[nH]c1ccccc21 12.8%
CCOCCc1nnc(NC(=O)Cc2c(F)cccc2Cl)s1 -4.41%
NC(=O)c1ncn([C@@H]2O[C@H](CNCc3ccccc3OCc3ccc(Cl)cc3Cl)[C@@H](O)[C@H]2O)n1 -6.96%
Cc1ccc(Nc2nc(N)c([N+](=O)[O-])c(NCc3ccco3)n2)cc1C 2.81%
O=C(NCc1cccs1)c1ccc2c(c1)OCCO2 -0.21%
Cc1ccc(S(=O)(=O)NCc2ccco2)cc1C 0.0567%
O=C(O)CCNc1ccc2c(c1)OCCO2 19.4%
O=C(NCc1cccs1)Nc1ccc2c(c1)OCO2 -0.17%
O=C(Cc1ccccc1[N+](=O)[O-])Nc1ccc2c(c1)OCCO2 2.24%
CCOc1ccc(Br)cc1CNc1ccc2c(c1)OCCO2 24.3%
COc1ccc(C(=O)CCNc2ccc3c(c2)OCCO3)cc1 38.5%
CCCn1c(=O)[nH]c(=O)c2c1nc(-c1ccc3c(c1)OCCO3)n2CCN1CCOCC1 10.3%
O=S(=O)(c1ccccc1)N(Cc1ccccn1)Cc1ccccn1 3.72%
C/C=C(\C)C(=O)OC(C)(C)[C@H]1Cc2cc3ccc(=O)oc3cc2O1 7.55%
CCC(c1nnc(SCC(=O)Nc2cc(Cl)ccc2C#N)n1C1CCCCC1)N(C)C (configuration not stated) 5.01%
CCc1ccc(-c2cc(C(=O)O)c3ccccc3n2)s1 -3.07%
CCCN(CCC)CCCNC(=O)c1cc2c(=O)[nH]c3ccccc3c2s1 23.4%
O=C(Cc1ccc(Cl)cc1)SCc1ccccc1 4.82%
O=C(NNC(=O)c1cc([N+](=O)[O-])ccc1Cl)c1cccnc1 3.49%
O=c1[nH]c2ccc(S(=O)(=O)Nc3ccc(Br)cc3)cc2[nH]1 0.44%
Cc1ccc(NCc2ccccc2O)cc1 19.1%
Cc1cccc(NCc2ccccc2O)c1 13.2%
Cc1ccc(NCC(O)C(O)C(O)CO)cc1C (configuration not stated) 9.4%
Cc1ccc(NCCC#N)cc1C -10%
COc1ccc(C(CCc2ccc(C)o2)NC(=O)Nc2ccc(OC)cc2OC)cc1 (configuration not stated) 0.8%
C/C=C(\C)C(=O)NCCN1C2=NC[C@@H](Cc3ccccc3)N2C[C@@H]1Cc1ccc(OC)cc1 5.16%
Cc1ccc(O)c(/C=N/NC(=O)Cc2ccc(Cl)cc2)c1 -8.7%
COC(=O)C1=C(C)N(Cc2ccccc2)C(=O)N[C@H]1CCc1ccccc1 8.96%
CCOC(=O)C1CCN(C2=NC(=O)/C(=C/c3ccc(OC)c(OC)c3)S2)CC1 12.3%
COc1ccccc1/C=C1\SC(N2CCC(C)CC2)=NC1=O 8.78%
CCOC(=O)C1CCN(C2=NC(=O)/C(=C/c3ccc(Cl)cc3)S2)CC1 7.83%
CCOC(=O)C1CCCN(C2=NC(=O)/C(=C/c3ccc(OC)cc3)S2)C1 (configuration not stated) 8.26%
CCOC(=O)C1CCCN(C2=NC(=O)/C(=C/c3ccc(OC)c(OC)c3)S2)C1 (configuration not stated) 7.19%
CC1CCN(C2=NC(=O)/C(=C/c3cccc(O)c3)S2)CC1 3.71%
COc1ccc(OC)c(/C=C2\SC(N3CCCC(C)C3)=NC2=O)c1 (configuration not stated) 2.99%
COc1cccc(/C=C2\SC(N3CCCC(C)C3)=NC2=O)c1OC (configuration not stated) 10.3%
CSCCC(=O)N1C(C)CCCC1C(=O)O (configuration not stated) 8.45%
COc1ccccc1-n1c(C)cc(/C=C2\C(=N)N3N=C(CC(=O)N4CCOCC4)SC3=NC2=O)c1C 13.5%
CCCN(CC(=O)Nc1ccccc1C)C(=O)Cc1cccs1 9.22%
COC(=O)C1=C(CS(=O)(=O)c2ccc(Cl)cc2)NC(=O)NC1c1ccc(O)c(OC)c1 (configuration not stated) 0.39%
CC(C)(C)NC(=S)NNC(=O)c1ccc2ncccc2c1 4.55%
O=C(NN=C1CCC(=NNC(=O)c2ccccn2)CC1)c1ccccn1 10.4%
CCOc1ccc(/C=C2\SC(N3CCCCC3)=NC2=O)cc1 10.3%
CCOC(=O)C1CCCN(C2=NC(=O)/C(=C/c3ccc(N(C)C)cc3)S2)C1 (configuration not stated) 3.86%
Cc1ccsc1/C=N/NC(=O)C(O)c1ccccc1 (configuration not stated) 8.51%
S=C(NCc1ccco1)Nc1ccccc1 3.49%
CCN(CC)S(=O)(=O)c1cccc(NC(=O)COC(=O)c2n[nH]c(=O)c3ccccc23)c1 4.21%
COc1ccccc1C(=O)Nc1ccc(N2CCCCC2)cc1 16.2%
COc1cccc(CNC2CCCCCCC2)c1OC 20.3%
COc1cccc(OC)c1C(=O)Nc1ccc(N2CCCC2)cc1 19%
COc1cccc(CNc2ccc(S(N)(=O)=O)cc2)c1OC -0.0267%
COc1cc(CNc2ccc(N3CCCC3)cc2)ccc1OCc1ccccc1F 19.3%
COc1cccc(CNc2ccc(F)c(Cl)c2)c1OC 6.64%
COc1ccc(CC(=O)Nc2cc(Cl)ccc2C(=O)O)cc1 11%
O=C(CSc1nc2cc(Cl)ccc2s1)c1ccco1 9.01%
COc1ccc(N2CCN(C(=O)c3ccccc3N(C)S(=O)(=O)c3ccc(C)cc3)CC2)cc1 30.1%
O=C(O)c1cnc(-c2ccccc2)nc1Oc1ccccc1 4.36%
Nc1nc2n(n1)C(=O)CC(c1ccccc1)N2 (configuration not stated) -15.9%
CC(=O)Nc1ccc(S(=O)(=O)NC(C)C(=O)OCC(=O)Nc2ccc(F)cc2Cl)cc1 (configuration not stated) 4.68%
COc1ccc(NC(=O)[C@H](C)NC(N)=O)cc1S(=O)(=O)Nc1cc(C)ccc1Br 9.93%
Nc1cc(Cl)ccc1N1CCOCC1 2.6%
CC(=O)Nc1cc(C(F)(F)F)ccc1N1CCOCC1 2.07%
O=S(=O)(c1ccc(N2CCOCC2)c(Cl)c1)N1CCOCC1 2.67%
Nc1cc(Cl)ccc1N1CCCCC1 1.75%
CC1CCN(c2ccc(C(F)(F)F)cc2N)CC1 3.8%
Nc1cc(Cl)ccc1N1CCCCCC1 -8.8%
O=C(CN(c1ccccc1)S(=O)(=O)c1ccc(Cl)cc1)Nc1cccnc1 -2.54%
C[C@@H](OC(=O)c1[nH]cnc1C(=O)NCc1ccc(CNC(=O)OC(C)(C)C)cc1)c1ccccc1 7.47%
COc1ccccc1NC(=O)CCC(=O)OCC(=O)c1ccc(C)c([N+](=O)[O-])c1 4.59%
Cc1ccc(NC(=O)Cc2nnc(SCC(=O)NC3=NCCS3)n2C)cc1 9.68%
CC(C)Sc1oc(-c2ccco2)nc1S(=O)(=O)c1ccc(F)cc1 9.8%
COc1cc2nc(NC(=O)c3ccc(Cl)cc3)sc(=O)c2cc1OC 12.1%
Cc1cccc(OC(C)C(=O)Nc2nc(-c3ccncc3)cs2)c1 (configuration not stated) 5.11%
Cc1cccc(Cn2c(N(C)Cc3ccccc3)nc3c2c(=O)[nH]c(=O)n3C)c1 10.6%
C=CCn1c(Cc2ccc(OCC)cc2)nnc1SCC(N)=O 4.65%
Cc1c(Cl)cccc1NC(=S)N1CCN(Cc2ccccc2)CC1 6.91%
Cc1nc(CC(=O)N/N=C/c2ccc(OCC(=O)O)cc2)cs1 -8.35%
O=C(CCC(=O)Nc1ccc(Br)cc1)N/N=C/c1ccc(F)cc1 3.09%
Cc1ccc(NC(=O)CCC(=O)N/N=C/c2cccnc2)cc1 1.87%
O=C(CCC(=O)Nc1ccc(F)cc1)N/N=C/c1ccc(Br)cc1 3.6%
O=C(Cc1ccccc1)NN=Cc1ccccc1 -1.49%
COc1cc(/C=N/NC(=O)CCC(=O)Nc2ccc(C)cc2)ccc1O 26.5%
COc1cc(/C=N/NC(=O)CCC(=O)Nc2ccc(Br)cc2)ccc1O 25.9%
O=C(CCC(=O)Nc1ccc(Br)cc1)N/N=C/c1ccc(O)cc1 22.7%
Cc1ccc(Cl)cc1N1CCN(C(=O)C2CCN(S(=O)(=O)c3cnc[nH]3)CC2)CC1 -2.49%
COc1cc(C(=O)OC(C)C(=O)NC2CCCCC2C)c([N+](=O)[O-])cc1OC (configuration not stated) -4.78%
Cc1cccc(C)c1NC(=O)N1CC=CCC1 8.07%
CCc1c(C)nc(N2CCN(c3ccccc3)CC2)[nH]c1=O -0.57%
Cc1cc(=O)[nH]c2c1c(-c1ccccc1)nn2C 4.24%
O=C1CN(C(=O)c2ccc(F)cc2)c2ccccc2N1 12.4%
CC(=O)Nc1cccc(NC(=O)c2csc(C)c2)c1 8.66%
O=C(O)c1ccc(N2CCCCC2)cc1O 10.7%
